HepG2 viability: qHTS for Inhibitors of TGF-b: Cytotox Counterscreen | HepG2 CAGA-GFP viability, ATP luminescence, 18 h | Potency, µM (titrated, usually from 46.1 µM), actives largely listed as cytotoxic | 0.76% of 410,000 active
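HepG2 CAGA-GFP cells (1000/well, DMEM with 1% FBS) received compound, then TGF-beta at 500 pg/mL final, and were incubated 18 hours at 37 degrees C. Viability was read by CellTiter-Glo luminescence. Media-only wells were set as complete cell-killing and DMSO as no toxicity.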
HTT aggregate: qHTS Multiplex Assay to Identify Dual Action Probes in a Cell Model of Huntington: Aggregate Formation (GFP) | PC12 HttQ103-GFP aggregates, Acumen cytometry, 40 h | Potency, µM (titrated, usually from 46.1 µM), actives largely listed as inhibitors | 1.1% of 220,000 active; note: nearly all actives have a fitted effect of over 60% in size
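Aggregates are detected as GFP objects 1–25 µm with signal 6 STDEV over background in lysates of induced PC12 cells. These carry Huntingtin exon 1 with 103 glutamines fused to GFP under an ecdysone promoter; compounds titrated.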
TGFb SMAD3 inh: qHTS for Inhibitors of TGF-b. HepG2 CAGA-GFP TGF-b/SMAD3 reporter, GFP fluorescence, 18 h; TGF-beta stimulated, 500 pg/mL final. Potency, µM (titrated, usually from 46.1 µM), usual class: inhibitors. 1.2% of 410,000 active. AID 588855, 2011; note: nearly all actives have a fitted effect of over 65% in size
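First, reporter cells (HEPG2 CAGA-GFP) rested 2 h at 37 degrees C. Next, compounds were pinned in and TGF-beta added to 500 pg/mL final. After 18 h, GFP was imaged per cell and summed per well.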
HTT ATP protect: qHTS Multiplex Assay to Identify Dual Action Probes in a Cell Model of Huntington: Cytoprotection (ATP); PC12 HTT-Q103 induced, cytoprotection, ATP luminescence, 40 h; Potency, µM (doses to about 56.4 µM), actives largely listed as activators; 0.14% of 230,000 active; note: nearly all actives have a fitted effect of over 45% in size
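ATP quantification (ATPlite) reports survival of PC12 cells in which tebufenozide, 100 nM final, switches on Htt exon 1 with 103 glutamines linked to GFP; compounds are titrated.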
ATXN2 expr inh: Primary qHTS for Inhibitors of ATXN expression. HEK-293 ATXN2-luciferase reporter, luminescence, 24 h. Potency, µM (doses to about 57 µM), most hits filed as inhibitors. 0.72% of 360,000 active. AID 1745845, 2022; note: nearly all actives have a fitted effect of over 55% in size
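ATXN2-luciferase reporter cells (luciferase flanked by upstream and downstream ATXN2 gene portions) were treated 24 h at 37 °C with compounds at up to 57 uM. SteadyGlo luminescence gave expression; GF-AFC fluorescence gave viability.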
S2 tox: Viability Counterscreen for Primary qHTS for Inhibitors of ATXN expression; S2 cells (HEK-293 line with an ATXN2-luciferase reporter) viability, CellTiter-Fluor protease fluorescence, 24 h; 0.49% of 400,000 active; AID 651635, 2014; Potency, µM (highest dose often 56.7 µM), most hits filed as cytotoxic; note: nearly all actives have a fitted effect of over 40% in size
A number is an active result; [ ] = remark or other dose. The list is not random: actives were taken first. Their share in the collection is about 2.8%. Calls come from the whole dose curve; as a rule, active = well fitted curve in the direction sought with a large enough effect; inconclusive = small, poorly fitted or top-dose-only effect, or another doubt; inactive = no such curve, though single readings can be large; an effect the other way counts as inactive or inconclusive.

For COc1ccc(CCC(C)NCc2ccc(Cl)c(Cl)c2)cc1 (stereo unspecified) the results were HepG2 viability 8.9µM, TGFb SMAD3 inh 13µM, ATXN2 expr inh inactive and S2 tox inactive.
`CCOc1ccc2cc(C#N)c(SCC(=O)OCc3ccccc3)nc2c1` gave HepG2 viability inactive and TGFb SMAD3 inh inactive.
`CCOc1cc(CNc2ccccc2)cc(Br)c1OCC(=O)NC(C)(C)C` gave HepG2 viability inactive, HTT aggregate 35µM, TGFb SMAD3 inh inconclusive, HTT ATP protect inactive, ATXN2 expr inh inconclusive and S2 tox inactive.
CS(=O)(=O)c1ccc2nc(NC(=O)c3cccc(NS(=O)(=O)c4ccc(F)c(F)c4)c3)sc2c1 was read as HepG2 viability inactive, HTT aggregate inconclusive, TGFb SMAD3 inh 18µM, HTT ATP protect inactive[1.9 µM], ATXN2 expr inh inactive and S2 tox inactive.
`O=C(O)c1ccc(Nc2ccc([N+](=O)[O-])c3nonc23)cc1` gave HepG2 viability inactive, TGFb SMAD3 inh inactive, ATXN2 expr inh inactive and S2 tox inconclusive.
Screening CCOc1ccc(NCC(=O)N/N=C/C=C/c2ccccc2)cc1 returned HepG2 viability inactive, HTT aggregate inactive, TGFb SMAD3 inh inactive, HTT ATP protect inactive[10 µM] and S2 tox inactive.
`N#CCSc1nc(Nc2ccc3c(c2)OCO3)c2ccccc2n1` gave HepG2 viability inactive, HTT aggregate 25µM, TGFb SMAD3 inh inactive, HTT ATP protect inactive, ATXN2 expr inh inactive and S2 tox inactive.
For CCN1CCCC1CN (stereo unspecified) the results were ATXN2 expr inh inactive and S2 tox inactive.
For O=C(O)CNS(=O)(=O)c1ccc(Br)s1 the results were HepG2 viability inactive, HTT aggregate inactive, TGFb SMAD3 inh inactive, HTT ATP protect inactive, ATXN2 expr inh inactive and S2 tox inactive.
Screening CCOC(=O)c1sc2nc(NC(=O)C(C)(C)C)sc2c1C returned HepG2 viability inactive, HTT aggregate 35µM, TGFb SMAD3 inh inconclusive, HTT ATP protect inactive, ATXN2 expr inh inactive and S2 tox inconclusive.
Screening N#Cc1ccc(NC(=O)Nc2ccc(Cl)cc2)cc1 returned HepG2 viability inactive, HTT aggregate 25µM, TGFb SMAD3 inh inconclusive, HTT ATP protect inactive[10 µM], ATXN2 expr inh inconclusive and S2 tox inconclusive.
For COc1cccc(CN2C(=O)NC(C)(C3CCN(Cc4ccc(C)o4)CC3)C2=O)c1OC (stereo unspecified) the results were S2 tox inactive.
For COC(=O)[C@@H]1CCCN1Cc1ccc2c(c1)CN(Cc1ccc3c(c1)CCO3)CCO2 the results were S2 tox inactive.
`CCCNC(=O)[C@H]1O[C@@H]1C(=O)N[C@H](C(=O)N1CCC[C@H]1C(=O)OC)[C@@H](C)CC` gave HTT ATP protect inactive.
Screening C[C@@]12CC[C@H]3[C@H](CC=C4C[C@@H](O)CC[C@@]43C)[C@@H]1CC[C@@H]2N(CCO)CCO returned HTT ATP protect inactive[10 µM].
For COc1ccc2c(C(=O)NCc3ccc4c(c3)OCO4)c(-c3ccc(S(C)(=O)=O)cc3)sc2c1 the results were HepG2 viability inactive, TGFb SMAD3 inh inactive, ATXN2 expr inh inconclusive and S2 tox 35µM.
Cc1ccc2nc(NC(=O)c3cccs3)sc2c1 was read as HepG2 viability inactive, HTT aggregate inactive, TGFb SMAD3 inh inactive, HTT ATP protect inactive, ATXN2 expr inh inactive and S2 tox inconclusive.
For COc1ccc(C(=O)c2ccccc2)c2c(O)ccc(C(=O)c3ccccc3)c12 the results were HepG2 viability inactive, HTT aggregate 3.5µM, TGFb SMAD3 inh inconclusive, HTT ATP protect inactive, ATXN2 expr inh inactive and S2 tox inactive.
Screening Cc1cc(C2N=C(N)Nc3nc4ccccc4n32)c(C)n1-c1ccccc1Cl (stereo unspecified) returned HepG2 viability inactive, HTT aggregate inconclusive, TGFb SMAD3 inh 11.2µM, HTT ATP protect inactive, ATXN2 expr inh inactive and S2 tox inactive.
Screening CCc1ccc(OCC(=O)NC(NC(=S)Nc2ccc(C)cc2C)C(Cl)(Cl)Cl)cc1 (stereo unspecified) returned HepG2 viability 11µM, HTT aggregate inactive, TGFb SMAD3 inh 11µM, HTT ATP protect inactive, ATXN2 expr inh inconclusive and S2 tox inconclusive.
O=C(O)/C=C\c1cnc[nH]1 was read as HTT ATP protect inactive[1.9 µM].
Cc1ccc(S(=O)(=O)/N=C2\C=C(Nc3cccc(C(=O)O)c3)C(=O)c3ccccc32)c(C)c1 was read as HepG2 viability 16µM, TGFb SMAD3 inh 13µM and ATXN2 expr inh 32µM.
For COc1ccc(CN2CCCC(n3cc(C(=O)N4CCCCC4)nn3)C2)c(OC)c1 (stereo unspecified) the results were S2 tox inactive.
Screening CCN(CC)c1ccc(/C=N/NC(=O)c2ccc3nc[nH]c3c2)c(O)c1 returned HepG2 viability inactive, HTT aggregate inactive[9.22 µM], TGFb SMAD3 inh inactive, HTT ATP protect inactive[10 µM], ATXN2 expr inh 2.8µM and S2 tox inactive.
Screening CCOc1cc(/C=C2\SC(=S)N(NS(=O)(=O)c3ccccc3)C2=O)ccc1O returned HepG2 viability inactive, TGFb SMAD3 inh inactive and S2 tox 11µM.
CCOc1ncccc1C(=O)Nc1ccc(S(=O)(=O)NC2=NCCCCC2)cc1 was read as HepG2 viability inactive, HTT aggregate inactive, TGFb SMAD3 inh inactive, HTT ATP protect inactive, ATXN2 expr inh inactive and S2 tox inactive.
`CCOc1ccc(S(=O)(=O)Nc2cc(SCC(=O)O)c(O)c3ccccc23)cc1` gave HepG2 viability 13µM, TGFb SMAD3 inh 5µM and S2 tox inconclusive.
Screening CCOC(=O)C1=C(C)NC(C)=C(C(=O)OCC)C1c1ccccc1/C=C/C(=O)OC(C)(C)C returned ATXN2 expr inh 35µM and S2 tox inconclusive.
Screening NC(=O)COC(=O)c1ccccc1OCC(=O)Nc1ccc(Br)cc1 returned HepG2 viability inactive and TGFb SMAD3 inh inactive.
Screening CCOC(=O)c1ccc(N2C(=O)c3[nH]nc(-c4ccccc4)c3C2c2ccc(CC)cc2)cc1 (stereo unspecified) returned HepG2 viability 11.2µM, TGFb SMAD3 inh 11.2µM and ATXN2 expr inh inconclusive.
For COc1cc(/C=C2\SC(=S)N(C(Cc3ccccc3)C(=O)O)C2=O)ccc1O (stereo unspecified) the results were HepG2 viability inactive, HTT aggregate inactive[9.22 µM], TGFb SMAD3 inh inactive, HTT ATP protect inactive[10 µM] and S2 tox 13µM.

Screening results as filed in PubChem.
